From PubChem BioAssay
Inconclusive results are not listed. Active and inactive are the calls of the source. Unless noted, cut-off not given; nearly all actives show AC50 up to about 26 µM.

What was measured:
[1] = growth inhibition of DIPG glioma cells, dose response, cell-based, SU-DIPG-XVII, MIPE5.0, CellTiter-Glo, qHTS (AID 1347060); details: SU-DIPG-XVII viability, CellTiter-Glo ATP luminescence;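 on AC50: cells exposed to compound for 48 hours before viability readout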
[2] = growth inhibition of DIPG glioma cells, dose response, cell-based, SU-DIPG-XIII, MIPE4.0, CellTiter-Glo, qHTS (AID 1347061; cut-off not given, nearly all actives have AC50 up to about 37 µM;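 further: cells exposed to compound for 48 hours before readout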); details: SU-DIPG-XIII viability, CellTiter-Glo ATP luminescence
[3] = growth inhibition of DIPG glioma cells, dose response, cell-based, JHH-DIPG-1, MIPE4.0, CellTiter-Glo, qHTS (AID 1347062; cut-off not given, nearly all actives have AC50 up to about 27 µM;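 on AC50: cells exposed to compound for two days before readout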); details: JHH-DIPG-1 viability, CellTiter-Glo ATP luminescence
[4] = growth inhibition of DIPG glioma cells, dose response, cell-based, SU-DIPG-IV, MIPE4.0, CellTiter-Glo, qHTS (AID 1347063; cut-off not given, nearly all actives have AC50 up to about 30 µM;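 further: compound exposure lasted 48 hours before the viability readout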); details: SU-DIPG-IV viability, CellTiter-Glo ATP luminescence
[5] = viability loss in pontine glioma line – cell-based, SU-DIPG-XXV, MIPE5.0, CellTiter-Glo, qHTS, dose response (AID 1347065); details: CellTiter-Glo ATP luminescence;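 further: cells exposed to compound for 48 hours before ATP readout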
[6] = SU-DIPG-VI glioma cell viability, MIPE4.0 library, CellTiter-Glo luminescence, qHTS (AID 1347066; cut-off not given, nearly all actives have AC50 up to about 30 µM;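 further: cells exposed to compound for 48 hours before readout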); details: CellTiter-Glo ATP luminescence
[7] = JHH-DIPG-1 glioma cell viability, MIPE5.0 library, CellTiter-Glo luminescence, qHTS (AID 1347067); details: JHH-DIPG-1 glioma viability, CellTiter-Glo ATP luminescence;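 further: cells exposed to compound for 48 hours before readout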
[8] = SU-DIPG-XXV glioma cell viability, MIPE5.0 library, qHTS (AID 1347068; cut-off not given, nearly all actives have IC50 up to about 30 µM)
[9] = survival rescue of mitochondrial mutant cells in low glucose, primary screen, MELAS cybrids, Rieske KO mouse fibroblasts, CellTiter-Glo (AID 1508586;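 active means mean z-score across replicates of 1.96 or higher in either the MELAS or the Rieske mutant cell line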;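 further: z relative to plate mean and SD of compound and empty wells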)
[10] = sensitizers of A549 cells to miR-34 induction, primary screen, imaging, A549 dox-inducible miR-34, nuclei and caspase counts (AID 1347080;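 active means compounds whose cell count with miR-34 switched on is under 0.7 times the count with it off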); details: A549 miR-34 inducible, Hoechst nuclei count, 48 h
[11] = modifiers of HSF1 nuclear foci, imaging, Selleck Cancer Library (AID 1347162; in the data active means plate-normalised HSF1 focus index below about 0.46); details: human cells, at 10 µM; SSMD: measured here: HSF1 foci SSMD mean; cell count: measured here: cell number; plate-normalised HSF1 focus index: stronger effect = lower value
[12] = MELAS cybrid survival, CellTiter-Glo 48 h, stronger effect = higher value
[13] = Rieske KO mouse fibroblast survival, CellTiter-Glo 72 h

CC(C)(F)C[C@H](N[C@@H](c1ccc(-c2ccc(S(C)(=O)=O)cc2)cc1)C(F)(F)F)C(=O)NC1(C#N)CC1
inactive: outcome [1] | outcome [2] | outcome [3] | outcome [4] | outcome [5] | outcome [6] | outcome [7] | outcome [8]

CC1(C)O[C@@H]2C[C@H]3[C@@H]4CCC5=CC(=O)C=C[C@]5(C)[C@H]4[C@@H](O)C[C@]3(C)[C@]2(C(=O)CO)O1
inactive: outcome [1] | outcome [2] | outcome [3] | outcome [4] | outcome [5] | outcome [6] | outcome [8] | z-score [9, 12] -0.574
0.349: z-score [9, 13]

C=C1C(=O)OC(CCCCCCCC)C1C(=O)O (stereo not given)
inactive: outcome [1] | outcome [2] | outcome [3] | outcome [4] | outcome [5] | outcome [6] | outcome [7] | outcome [8]

Cc1cc(Nc2ncnc3ccc(-c4ccc(CNCCS(C)(=O)=O)o4)cc23)ccc1Oc1ccn2ncnc2c1
7890: cell count ([10]; measured here: total cells with miR-34 induction, stronger effect = lower value)
-0.462: z-score [9, 13]
active: AC50 [1] 23.5 µM | AC50 [2] 23.5 µM | AC50 [3] 18.7 µM | AC50 [4] 14.8 µM | AC50 [5] 16.6 µM | AC50 [6] 16.6 µM | AC50 [7] 20.9 µM
1.06: fold change ([10]; measured here: relative caspase fold change +Dox/-Dox)
inactive: outcome [8] | fold change ([10]; stronger effect = lower value, cell number ratio, induced over uninduced) 0.962 | z-score [9, 12] 1.86
8200: cell count ([10]; measured here: total cells without miR-34 induction)

O=C1CCC[C@@H]2[C@H]3CCC[N+]4([O-])CCC[C@@H](CN12)[C@@H]34 (stereo not given in full)
inactive: outcome [1] | outcome [2] | outcome [3] | outcome [4] | outcome [5] | outcome [6] | outcome [7] | outcome [8]

Cn1c2cc(S(C)=O)sc2c2cnn(Cc3cccc(N)c3)c(=O)c21 (stereo not given)
inactive: outcome [1] | outcome [2] | outcome [3] | outcome [4] | outcome [5] | outcome [6] | outcome [7] | outcome [8]

COc1ccc(C2CC(c3ccccc3)=NN2c2ccc(S(N)(=O)=O)cc2)cc1 (stereo not given)
7280: cell count [11]
active: AC50 [3] 4.69 µM | AC50 [4] 16.6 µM
inactive: outcome [1] | outcome [2] | outcome [5] | outcome [6] | outcome [7] | plate-normalised HSF1 focus index [11] 1.13
2.07: SSMD [11]
